Source: ChEMBL document CHEMBL5606458, “ASAP - ZIKV NS2B-NS3 protease fluorescence single point” (2024)
Screen size: about 2,700 compounds; about 160 (5.9%) showed an effect of 50% or more. Shown is part of a subset that was picked to be rich in strong results.

Target: Nonstructural protein 3 (Zika virus) (UniProt A0A024AXB9)
Sequence (A0A024AXB9 as listed by the source): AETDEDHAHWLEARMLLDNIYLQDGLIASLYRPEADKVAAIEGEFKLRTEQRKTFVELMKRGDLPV

O=C(Nc1cccc(N2CCNCC2)c1)c1cccc2ncccc12
inhibition (PRVABC59, Concentration 49.5 uM, Number of replicates 2.0, Standard deviation 0.4660025311194914 %): 12.8%
inhibition (PRVABC59, Concentration 99.01 uM, Number of replicates 2.0, Standard deviation 1.8240670503820091 %): 21.1%
inhibition (PRVABC59, Concentration 198.0 uM, Number of replicates 2.0, Standard deviation 0.426059457023535 %): 34.4%

CCn1ccnc(N2CC[C@@H](Cc3ccncc3)C2)c1=O
inhibition (PRVABC59, Concentration 50.0 uM, Number of replicates 2.0, Standard deviation 17.324672814645545 %): 18.6%
inhibition (PRVABC59, Concentration 100.0 uM, Number of replicates 2.0, Standard deviation 1.6917913579666908 %): 12.9%
inhibition (PRVABC59, Concentration 200.0 uM, Number of replicates 2.0, Standard deviation 5.92774721773736 %): 23.1%

CC(C)c1cc(CN2CCC3(CC2)C(=O)NCc2ccccc23)n[nH]1
inhibition (PRVABC59, Concentration 49.5 uM, Number of replicates 2.0, Standard deviation 2.3847652893231714 %): 1.4%
inhibition (PRVABC59, Concentration 99.01 uM, Number of replicates 2.0, Standard deviation 4.553677158798315 %): 2.83%
inhibition (PRVABC59, Concentration 198.0 uM, Number of replicates 2.0, Standard deviation 2.2809894644583135 %): 6.37%

O=S(=O)(c1c[nH]c2ccccc12)N1CCC(c2cnc3ccc[nH]c2-3)CC1
inhibition (PRVABC59, Concentration 49.5 uM, Number of replicates 2.0, Standard deviation 0.9724228784365659 %): 34%
inhibition (PRVABC59, Concentration 99.01 uM, Number of replicates 2.0, Standard deviation 0.1115050511195736 %): 36.4%
inhibition (PRVABC59, Concentration 198.0 uM, Number of replicates 2.0, Standard deviation 2.3986425606638684 %): 29%

CCn1ccnc(N2CC[C@H](c3ccc(OC)nc3)C2)c1=O
inhibition (PRVABC59, Concentration 50.0 uM, Number of replicates 2.0, Standard deviation 2.450630192539874 %): 10.5%
inhibition (PRVABC59, Concentration 100.0 uM, Number of replicates 2.0, Standard deviation 0.40502109894604904 %): 17.9%
inhibition (PRVABC59, Concentration 200.0 uM, Number of replicates 2.0, Standard deviation 0.08715563662307181 %): 30.5%

CCCCCNC(=O)c1cc(Cl)ccc1NS(=O)(=O)c1ccc(Oc2ccccc2Cl)cc1
inhibition (PRVABC59, Concentration 49.5 uM, Number of replicates 2.0, Standard deviation 0.82866638448688 %): 30.5%
inhibition (PRVABC59, Concentration 99.01 uM, Number of replicates 2.0, Standard deviation 0.1903473061675686 %): 14.2%

CN(CCS(N)(=O)=O)C(=O)c1cc(Cl)ccc1NS(=O)(=O)c1ccc(Oc2ccccc2Cl)cc1
inhibition (PRVABC59, Concentration 49.5 uM, Number of replicates 2.0, Standard deviation 4.192376018410405 %): 8.99%
inhibition (PRVABC59, Concentration 99.01 uM, Number of replicates 2.0, Standard deviation 3.3291863073712813 %): 17.3%
inhibition (PRVABC59, Concentration 198.0 uM, Number of replicates 2.0, Standard deviation 0.7795966632269805 %): 72.5%

CCCN(C)C(=O)c1cc(Cl)ccc1NS(=O)(=O)c1ccc(Oc2ccccc2Cl)cc1
inhibition (PRVABC59, Concentration 49.5 uM, Number of replicates 2.0, Standard deviation 1.6827651888895978 %): 30.1%
inhibition (PRVABC59, Concentration 99.01 uM, Number of replicates 2.0, Standard deviation 1.553741884480168 %): 42.7%
inhibition (PRVABC59, Concentration 198.0 uM, Number of replicates 2.0, Standard deviation 1.4828704414225533 %): 51.4%
